# Laboratory results published in the supplement of paper PMC4709259.
# Counter-ions that a name gives are not always drawn. ± gives the standard deviation.
# Tests used:
# Jurkat [1] = test: mean cell size (FSC-A) relative to DMSO control (fraction of control); higher = larger cells; conditions: 48 h
# Outline: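 Jurkat cells at 600 cells/µl were incubated for 1 h and then treated for 48h with the Enzo Screen-Well FDA Approved Drug Library v2.0 at 25µM, with DMSO at 0.9% (v/v) final. Compounds that reduced counts below 20% of controls were retested in 10-fold dilutions down to 25nM. Cell count and mean cell size, taken as forward scatter area, were measured by flow cytometry relative to solvent-only controls. Each plate carried 6-12 controls, and values are means of 3 biological replicates.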
# Jurkat [2] = test: cell count relative to DMSO control (fraction of control); higher = more cells (less growth inhibition); conditions: 48 h
SMILES,mean cell size (Jurkat [1]),cell count (Jurkat [2])
CCC1(c2ccccc2)C(=O)NCNC1=O [Primidone] (concentration: 25 µM),1 ± 0.021,0.618 ± 0.18
CN(C)CCOc1ccc(/C(=C(/CCCl)c2ccccc2)c2ccccc2)cc1 [Toremifene Base] (concentration: 25 µM),0.9556 ± 0.0078,0.948 ± 0.079
O=C1O[C@H]([C@@H](O)CO)C(O)=C1O [L-Ascorbic Acid] (concentration: 25 µM),1 ± 0.029,0.836 ± 0.068
CC/C(=C(\c1ccccc1)c1ccc(OCCN(C)C)cc1)c1ccccc1 [Tamoxifen Citrate] (concentration: 25 µM),0.908 ± 0.015,0.314 ± 0.11
O=c1[nH]c(=O)n([C@H]2C[C@H](O)[C@@H](CO)O2)cc1I [Idoxuridine] (concentration: 25 µM),1.05 ± 0.019,0.235 ± 0.062
NNCCc1ccccc1 [Phenelzine Sulfate] (concentration: 25 µM),0.942 ± 0.015,0.882 ± 0.12
CN1CCC[C@@H]1CCO[C@](C)(c1ccccc1)c1ccc(Cl)cc1 [Clemastine Fumarate] (concentration: 25 µM),0.985 ± 0.024,0.24 ± 0.04
Cc1c(OCC(F)(F)F)ccnc1C[S+]([O-])c1nc2ccccc2[nH]1 (stereo unspecified) [Lansoprazole] (concentration: 25 µM),0.927 ± 0.027,0.617 ± 0.01
Nc1ccc(O)c(C(=O)O)c1 [Mesalamine (5-Aminosalicylic Acid)] (concentration: 25 µM),0.912 ± 0.019,1 ± 0.046
OC[C@H]1O[C@@H](n2cnc3c2N=CNC[C@H]3O)C[C@@H]1O [Pentostatin] (concentration: 25 µM),0.959 ± 0.029,1.14 ± 0.024
C[N+]1(C)CCC(OC(=O)C(O)(c2ccccc2)C2CCCC2)C1 (stereo unspecified) [Glycopyrrolate Iodide] (concentration: 25 µM),0.995 ± 0.037,0.838 ± 0.061
CC(C)NCC(O)c1cc(O)cc(O)c1 (stereo unspecified) [Metaproterenol Hemisulfate (Orciprenaline)] (concentration: 25 µM),1.1 ± 0.033,0.895 ± 0.04
C1N2CN3CN1CN(C2)C3 [Methenamine Hippurate] (concentration: 25 µM),1.03 ± 0.063,0.89 ± 0.1
CC(C)NCC(O)c1ccc(O)c(O)c1 (racemic) [(±) Isoproterenol·HCl] (concentration: 25 µM),0.981 ± 0.047,0.659 ± 0.0053
CC(CCc1ccccc1)NCC(O)c1ccc(O)c(C(N)=O)c1 (stereo unspecified) [Labetalol·HCl] (concentration: 25 µM),0.928 ± 0.049,0.821 ± 0.1
OCCOCCN1CCN(C(c2ccccc2)c2ccc(Cl)cc2)CC1 (stereo unspecified) [Hydroxyzine Dihydrochloride] (concentration: 25 µM),0.948 ± 0.021,0.968 ± 0.063
Cc1cccn2c(=O)c(-c3nnn[nH]3)cnc12 [Pemirolast Potassium] (concentration: 25 µM),0.938 ± 0.024,0.756 ± 0.11
COc1ccccc1OCCNCC(O)COc1cccc2[nH]c3ccccc3c12 (stereo unspecified) [Carvedilol] (concentration: 25 µM),1.01 ± 0.014,0.39 ± 0.034
CN[C@H]1CC[C@@H](c2ccc(Cl)c(Cl)c2)c2ccccc21 [Sertraline·HCl] (concentration: 2.5 µM),1.008 ± 0.0063,0.853 ± 0.12
CC=CC1=C(C(=O)O)N2C(=O)[C@@H](NC(=O)[C@H](N)c3ccc(O)cc3)[C@H]2SC1 [Cefprozil] (concentration: 25 µM),0.951 ± 0.035,1.06 ± 0.035
OCc1cc(C(O)CNCCCCCCOCCCCc2ccccc2)ccc1O (stereo unspecified) [Salmeterol] (concentration: 25 µM),0.927 ± 0.023,0.669 ± 0.042
Cc1nnc(C(=O)NC(C)(C)c2nc(C(=O)NCc3ccc(F)cc3)c(O)c(=O)n2C)o1 [Raltegravir] (concentration: 25 µM),0.9483 ± 0.0067,0.569 ± 0.11
CCOC(=O)c1ncn2c1CN(C)C(=O)c1cc(F)ccc1-2 [Flumazenil] (concentration: 25 µM),0.95 ± 0.014,0.87 ± 0.025
Nc1nc(F)nc2c1ncn2[C@@H]1O[C@H](COP(=O)(O)O)[C@@H](O)[C@@H]1O [Fludarabine Phosphate] (concentration: 2.5 µM),1.327 ± 0.0094,0.378 ± 0.024
NC[C@@H]1O[C@H](O[C@H]2[C@@H](O)[C@H](O[C@@H]3[C@@H](O)[C@H](N)C[C@H](N)[C@H]3O[C@H]3O[C@H](CN)[C@@H](O)[C@H](O)[C@H]3N)O[C@@H]2CO)[C@H](N)[C@@H](O)[C@@H]1O [Neomycin Sulfate] (concentration: 25 µM),0.935 ± 0.018,0.944 ± 0.038
NS(=O)(=O)c1cc2c(cc1Cl)N=CNS2(=O)=O [Chlorothiazide] (concentration: 25 µM),0.926 ± 0.011,1.16 ± 0.082
Cn1c(=O)c2c(ncn2C)n(C)c1=O [Caffeine] (concentration: 25 µM),0.986 ± 0.046,1 ± 0.093

SMILES,mean cell size (Jurkat [1]),cell count (Jurkat [2])
CN1C(=O)CC(C)(c2ccccc2)C1=O (stereo unspecified) [Methsuximide] (concentration: 25 µM),1.03 ± 0.03,0.752 ± 0.068
Nc1nc(NC2CC2)c2ncn([C@H]3C=C[C@@H](CO)C3)c2n1 [Abacavir Sulfate] (concentration: 25 µM),1.1 ± 0.033,0.858 ± 0.15
C[C@]12CCC3=C4CCC(=O)C=C4CC[C@H]3[C@@H]1CC[C@@]2(O)CC#N [Dienogest] (concentration: 25 µM),0.963 ± 0.035,0.827 ± 0.15
CC(C)(C#N)c1cc(Cn2cncn2)cc(C(C)(C)C#N)c1 [Anastrozole] (concentration: 25 µM),0.98 ± 0.021,0.933 ± 0.054
O=C1NC(=O)C(c2ccccc2)(c2ccccc2)N1 [Phenytoin] (concentration: 25 µM),0.978 ± 0.042,0.74 ± 0.12
CCCc1nn(C)c2c(=O)[nH]c(-c3cc(S(=O)(=O)N4CCN(C)CC4)ccc3OCC)nc12 [Sildenafil Citrate] (concentration: 25 µM),1.02 ± 0.055,0.719 ± 0.22
Clc1ccc2nsnc2c1NC1=NCCN1 [Tizanidine·HCl] (concentration: 25 µM),1.01 ± 0.014,0.771 ± 0.054
COCCc1ccc(OCC(O)CNC(C)C)cc1 (stereo unspecified) [Metoprolol Tartrate] (concentration: 25 µM),0.935 ± 0.026,1.02 ± 0.11
COc1ccc(CC(C)NCC(O)c2ccc(O)c(NC=O)c2)cc1 (stereo unspecified) [Formoterol] (concentration: 25 µM),0.992 ± 0.033,0.808 ± 0.044
O=C(c1ccc(OCCN2CCCCC2)cc1)c1c(-c2ccc(O)cc2)sc2cc(O)ccc12 [Raloxifene·HCl] (concentration: 25 µM),0.891 ± 0.016,0.675 ± 0.044
O=C(O)CCCc1ccccc1 [Sodium Phenylbutyrate] (concentration: 25 µM),0.936 ± 0.024,1.05 ± 0.12
O=c1[nH]c(=O)n([C@H]2C[C@H](O)[C@@H](CO)O2)cc1F [Floxuridine] (concentration: 25 nM),1.06 ± 0.063,0.178 ± 0.096
Cc1[nH]cnc1CN1CCc2c(c3ccccc3n2C)C1=O [Alosetron·HCl] (concentration: 25 µM),0.954 ± 0.059,0.592 ± 0.12
CCCc1nc(C(C)(C)O)c(C(=O)O)n1Cc1ccc(-c2ccccc2-c2nnn[nH]2)cc1 [Olmesartan] (concentration: 25 µM),0.97 ± 0.034,1.16 ± 0.1
COc1cc2nc(N(C)CCCNC(=O)C3CCCO3)nc(N)c2cc1OC (stereo unspecified) [Alfuzosin] (concentration: 25 µM),0.952 ± 0.029,0.41 ± 0.14
CN1C2CCCC1CC(NC(=O)c1nn(C)c3ccccc13)C2 (stereo unspecified) [Granisetron·HCl] (concentration: 25 µM),0.9687 ± 0.004,0.899 ± 0.037
CC1(C)O[C@@H]2C[C@H]3[C@@H]4CCC5=CC(=O)C=C[C@]5(C)[C@H]4[C@@H](O)C[C@]3(C)[C@]2(C(=O)CO)O1 [Desonide] (concentration: 25 µM),0.948 ± 0.027,0.857 ± 0.014
CC(C)c1c(C(=O)Nc2ccccc2)c(-c2ccccc2)c(-c2ccc(F)cc2)n1CC[C@@H](O)C[C@@H](O)CC(=O)O [Atorvastatin Calcium] (concentration: 25 µM),1.05 ± 0.028,0.552 ± 0.07
Cc1cccc(C)c1OCC(=O)N[C@@H](Cc1ccccc1)[C@@H](O)C[C@H](Cc1ccccc1)NC(=O)[C@H](C(C)C)N1CCCNC1=O [Lopinavir] (concentration: 25 µM),0.8546 ± 0.0077,0.373 ± 0.029
CCCCS(=O)(=O)N[C@@H](Cc1ccc(OCCCCC2CCNCC2)cc1)C(=O)O [Tirofiban·HCl] (concentration: 25 µM),0.937 ± 0.023,1.01 ± 0.08
COc1cc([C@@H]2c3cc4c(cc3[C@@H](O[C@@H]3O[C@@H]5CO[C@@H](C)O[C@H]5[C@H](O)[C@H]3O)[C@H]3COC(=O)[C@H]23)OCO4)cc(OC)c1O [Etoposide] (concentration: 250 nM),1.25 ± 0.076,0.243 ± 0.051
N[C@@H](C(=O)N[C@@H]1C(=O)N2C(C(=O)O)=C(Cl)CS[C@H]12)c1ccccc1 [Cefaclor] (concentration: 25 µM),0.916 ± 0.015,1.03 ± 0.097
CC(=O)/N=c1/sc(S(N)(=O)=O)nn1C [Methazolamide] (concentration: 25 µM),1.02 ± 0.035,0.925 ± 0.091
CC(=O)OCC(=O)[C@@]12OC(C)(C)O[C@@H]1C[C@H]1[C@@H]3C[C@H](F)C4=CC(=O)C=C[C@]4(C)[C@@]3(F)[C@@H](O)C[C@@]12C [Fluocinonide] (concentration: 25 µM),0.944 ± 0.027,0.551 ± 0.03
COC(=O)C1=C(C)NC(C)=C(C(=O)OC)C1c1ccccc1[N+](=O)[O-] [Nifedipine] (concentration: 2.5 µM),1.02 ± 0.036,0.92 ± 0.1
COc1ccccc1Oc1c(NS(=O)(=O)c2ccc(C(C)(C)C)cc2)nc(-c2ncccn2)nc1OCCO [Bosentan] (concentration: 25 µM),0.975 ± 0.018,0.675 ± 0.068
